Our source for the inhibition values is PubChem BioAssay AID1063 (University of Pittsburgh Molecular Library Screening Center, 2008).

Screen size: about 200,000 compounds; about 18,000 (9%) were called active. This is one part of a sample in which actives are shown more often than they occur. Unmarked numbers belong to inactive results. No stated cut-off is given here; in the data, active means inhibition above about 50%; inactive means the rest.

This test is described as follows: antileishmanial activity against promastigotes – primary screen (AID 1063).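 Further: promastigotes grown with compound for 44 hours at 28 °C.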 The following applies: Leishmania major promastigotes, resazurin fluorescence viability; at 10 µM; stronger effect = higher value.
Broadly, the inhibition is the drop in the measured response relative to a control, in per cent. Turning to `O=C(NNc1ncnc2c1cnn2-c1ccccc1)c1ccco1`, the inhibition is -5.13%.
The same measure for `Cc1cccc(-n2c(C)cc(/C=N\NC(=O)c3cccs3)c2C)c1`: 17.2%; for `Cc1ccc(C)c(Cn2nnc3c(=O)[nH]c(C(=O)Nc4ccc(F)cc4)nc32)c1`: 39%.
Take `CCOC(=O)c1ccc(NC(=O)c2cc(=O)[nH]c3ccccc23)cc1`: the inhibition is -7.03%.
For the compound `Fc1ccccc1COc1ccccc1CNCc1ccncc1`, the inhibition is 98.5% (active).
The same measure for `CS(=O)(=O)N(CC(=O)NC1CCCC1)Cc1ccc(F)cc1`: -5.9%; for `Cc1c(Cl)c([N+](=O)[O-])nn1CCCC(=O)Nc1cc(Cl)ccc1Cl`: 0.47%; for `OCCC1CN(Cc2cccc(O)c2)CCN1CCc1ccccc1` (configuration not stated): -0.63%.
Under `COc1cccc(OC)c1C(=O)NC(=S)NCc1ccco1` stands 0.66%.
As for `Oc1oc(-c2ccccc2Br)nc1/C=N/c1ccccn1`, the inhibition is -5.62%.
On to `COC(=O)C1C(=O)NCC1c1ccc(C)cc1` (configuration not stated), for which the inhibition was 6.72%.
As for `COc1ccc(-c2cc(C(=O)NCCCn3ccnc3)no2)cc1`, the inhibition is 36.3%.
Under `O=C1NC(c2cccc(Cl)c2)Nc2ccccc21` (configuration not stated) stands -1.93%; under `Cc1ccc(NC(=O)CN2CCc3ccccc3C2)cc1`, -2.33%.
On to `O=S(=O)(Cc1ccccc1)c1nc2ccccc2n1Cc1ccccn1`, for which the inhibition was 10.6%.
As for `CNCC(O)CN1CCN(c2ccccc2OC)CC1` (configuration not stated), the inhibition is -6.68%.
For the compound `O=C(COc1ccc(Cl)cc1[N+](=O)[O-])N1CCCCC1`, the inhibition was -1.15%.
Consider `Cc1c(C(=O)O)nnn1-c1nonc1N`, for which the inhibition is -0.68%.
As to `CN1CCN(CC(=O)C23CC4CC(CC(C4)C2)C3)CC1`, the inhibition is 88.5% (active).
Turning to `CC(=O)NC1C(Oc2ccc(C=O)cc2)OC(COC(C)=O)C(OC(C)=O)C1OC(C)=O` (configuration not stated), the inhibition was -1.48%.
For the compound `O=C(c1cccc([N+](=O)[O-])c1)N1CCN(C(=O)c2ccco2)CC1`, the inhibition is 0.98%.
Take `O=C(CN1C(=O)/C(=C\c2ccccc2F)SC1=S)Nc1nc2ccccc2s1`: the inhibition is -3.34%.
Under `Cc1cc(C)n(-c2nnc(N3CCN(c4ccccc4)CC3)nn2)n1` stands 10.3%; under `N=C(N)SCc1cccc2ccccc12`, 5.8%; under `CC1=NN(Cc2ccccc2)C(=O)/C1=C/c1ccc(N(C)C)cc1`, -0.65%.
`O=C(c1ccccc1)N1CCN(c2ccc([N+](=O)[O-])c(NCc3ccco3)c2)CC1`: the inhibition was 65.6% (active).
As for `Cc1nc2ccc(NC(=S)N3CCC(C)CC3)cc2nc1C`, the inhibition is -1.44%.
Turning to `CCOc1cc(N2CCOCC2)c(OCC)cc1NC(=O)C1=NN(c2cccc(C)c2)C(=O)CC1`, the inhibition was 13.6%.
For the compound `CCOC(=O)c1oc2ccccc2c1NC(=O)c1cccs1`, the inhibition was -2.52%.
`CCC(C)c1ccc(NC(=S)NCc2ccccn2)cc1` (configuration not stated): the inhibition is -0.38%.
As for `Cc1cc(C)c2[nH]c(=O)c(CN(Cc3ccccc3)C(=S)NCCCN(C)C)cc2c1`, the inhibition was 100% (active).
Regarding `O=C(CSc1ccc(/C=N/NC(=O)c2cccc(F)c2)o1)Nc1ccccc1`, the inhibition is -5.63%.
Regarding `O=C(N/N=C1\CCSC1)c1cc(Cl)ccc1O`, the inhibition was 3.97%.
Turning to `CC(C)CNC(=O)C(=O)NCc1ccccc1`, the inhibition was -6.83%.
With `COC(=O)C(C)N=Cc1ccccc1` (configuration not stated), the inhibition is -2.89%.
The same measure for `Cc1ncoc1C(=O)N1CCCC(C(=O)c2ccc3c4c(cccc24)CC3)C1` (configuration not stated): 5.73%; for `CN1CC(c2ccccc2)C2(COc3ccccc3C2=O)C12C(=O)Nc1ccccc12` (configuration not stated): 62.6% (active); for `Nc1nc(SCC(=O)N2CCN(S(=O)(=O)c3ccc(Cl)cc3)CC2)n[nH]1`: -1.03%.
As to `CCN(CC)CCNC(=O)Cn1cnc2sc(C)c(S(=O)(=O)N3CCOCC3)c2c1=O`, the inhibition was -1.31%.
Consider `CCc1ccccc1NC(=O)CN(C)C(=O)COc1ccc(C)nc1[N+](=O)[O-]`, for which the inhibition was 57.1% (active).
For the compound `CCOc1ncccc1C(=O)OCC(=O)NC1CC1`, the inhibition is 4.89%.
On to `CCO[C@@H]1OC(C(=O)N2CCOCC2)=C[C@H](C)[C@H]1CCCO`, for which the inhibition is -9.37%.
Take `CC1CCCCN1S(=O)(=O)c1ccc(S(=O)(=O)N(CC(=O)Nc2ccccc2)Cc2cccs2)cc1` (configuration not stated): the inhibition is -0.93%.
Take `Cc1[nH]n(-c2ccc(Cl)cc2)c(=O)c1/C=N/n1c(C)nc2ccccc2c1=O`: the inhibition is -14.5%.
As for `CCCCCCCNc1nc(Cl)nc(NCCO)n1`, the inhibition was -8.89%.
Under `COc1ccccc1C(=O)NN1C(=O)C2C3C=CC(O3)C2C1=O` (configuration not stated) stands -5.97%; under `CC(=O)Nc1ccc(-c2csc(NC(=O)Nc3ccccc3)n2)cc1`, 58.2% (active); under `CCOc1cc(NC(=S)NCc2ccco2)c(OCC)cc1NC(=O)c1ccco1`, -3.82%.
The same measure for `Cc1ccc(F)cc1NC(=O)Cc1nn(C)c(=O)c2ccccc12`: -5.08%.
Take `Cc1c(CN2CCCCC2)c(O)n(CCO)c(=O)c1C#N`: the inhibition was 3.34%.
With `Cc1ccc(C(=O)N2CCCC(c3ccccc3)=N2)cc1`, the inhibition was 16.1%.
Under `Cc1ccc(CN2CCC(N3CCC(C(=O)NCC4CCCO4)CC3)CC2)o1` (configuration not stated) stands -6.4%.
On to `CCOC(=O)Cc1cc(=O)[nH]c(=O)[nH]1`, for which the inhibition was -1.79%.
With `Cc1cc(C)n(-c2nc(SCC(=O)N3CCCC3)c3c4c(sc3n2)CCCC4)n1`, the inhibition was 63.1% (active).
Take `CCOC(=O)N1CCN(C(=O)c2nn(-c3ccc(C)cc3)c(=O)c3c2c2ccccc2n3C)CC1`: the inhibition is -5.83%.
Take `COc1ccc(-c2nnc(SC(=O)N3c4ccccc4Sc4ccccc43)o2)cc1`: the inhibition was 84.1% (active).
On to `CN(C)S(=O)(=O)c1cccc(NC(=O)COC(=O)C2(c3ccccc3F)CCCC2)c1`, for which the inhibition is 28.6%.
In the case of `C/C(=N/N1CCN(Cc2cccc3ccccc23)CC1)c1cccnc1`, the inhibition was 17.2%.
For `Cc1nn(-c2ccccc2)c2sc(C(=O)N(Cc3ccco3)C(C)C(=O)NC(C)(C)C)cc12` (configuration not stated), the inhibition is 85.5% (active).
With `CCOC(=O)Cn1c(=O)oc2cc(S(=O)(=O)NCC3CCCO3)ccc21` (configuration not stated), the inhibition is -5.87%.
On to `CC(Sc1nnnn1C1CCCCC1)C(=O)O` (configuration not stated), for which the inhibition is -5.74%.
The same measure for `CC(=O)N/C(=C/c1ccc(Cl)cc1)C(=O)NCCc1c[nH]c2ccccc12`: 92.8% (active); for `Cc1cc(NS(=O)(=O)c2ccc(NC(=O)c3cccc(OC(F)F)c3)cc2)nc(C)n1`: -1.79%; for `Cn1cc(CCC(=O)N2CCCC(C(=O)c3ccc(C(C)(C)C)cc3)C2)cn1` (configuration not stated): -0.59%.
As for `COc1cc(/C=N/n2c(C)n[nH]c2=S)ccc1OCc1ccccc1`, the inhibition was 36.4%.
As for `CCc1nnc(NC(=O)CCC(=O)O)s1`, the inhibition was -2.47%.
With `C/[N+]([O-])=C\c1ccc([N+](=O)[O-])o1`, the inhibition is 98.5% (active).
Turning to `CCn1cnc2scc(-c3ccc(C)c(C)c3)c2c1=O`, the inhibition was -4.16%.
For `COc1ccc(Nc2nc(-c3ccccc3)cs2)cc1`, the inhibition is -2.02%.
With `CCCCc1ccc(NC(=S)NCCCN2CCOCC2)cc1`, the inhibition was 32.5%.
Under `S=C(Nc1cccc(Br)c1)N1CCn2cccc2C1c1cccnc1` (configuration not stated) stands 91.2% (active); under `CN1CCN(C(=O)CCc2nc(-c3ccc(Cl)cc3)no2)CC1`, -4.14%; under `O=C(c1nnc(-c2ccc(Cl)cc2)o1)C1CCCC1`, -8.13%.
Consider `CC(=O)c1c(-c2ccccc2)c2ccccc2[nH]c1=O`, for which the inhibition was -2.95%.
Turning to `O=S(=O)(NCCc1ccc(F)cc1)c1cccc2cccnc12`, the inhibition is -0.53%.
Under `O=C(Cc1c[nH]c2ccccc12)OCCOC(=O)Cc1c[nH]c2ccccc12` stands 94.7% (active).
In the case of `C=CCN(c1ccc(Cl)cc1)S(=O)(=O)c1cccc(C(=O)OCC(=O)N(C)C)c1`, the inhibition was -0.9%.
For the compound `Cc1ccc(N/N=C2\COC(C)(C)CC2=O)cc1`, the inhibition is 0.62%.
With `CCN1C(=O)/C(=c2\s/c(=C3\Sc4ccccc4N3C)c(=O)n2C)N(C)C1=S`, the inhibition is -4.84%.
Turning to `CCCCCCC(=O)Nc1nc(C)c(-c2csc(Nc3cccc(OC)c3)n2)s1`, the inhibition is 56.1% (active).
The same measure for `COCc1c(C(=O)OCc2c(C)noc2C)oc2ccccc12`: -3.77%; for `COc1cc2c(cc1OC)CN(C(=O)c1ccc(S(=O)(=O)N3CCCCCC3)cc1)CC2`: 24.6%.
Regarding `COc1ccc(C2CC(c3cccs3)=NN2c2ccccc2)cc1` (configuration not stated), the inhibition was -1.67%.
Take `O=C(C1CCN(C2CCN(Cc3cccc4c3OCO4)CC2)CC1)N1CCOCC1`: the inhibition is 76.2% (active).
For the compound `CCC(C)(C)NC(=O)C1c2ccccc2Oc2ccccc21`, the inhibition was 1.22%.
`Cc1cccc(C(=O)OCC(=O)NCC(C)C)c1O`: the inhibition was -1.6%.
Under `C=CCc1cccc2cc(C(=O)NC3CCCC3)c(=O)oc12` stands 3.36%; under `CCCCN(C)CCC(=O)Nc1ccc(Cl)cc1`, 63.4% (active).
With `COc1cc2c(cc1OC)CC1(CCCCC1)N=C2`, the inhibition was 6%.
Take `COc1ccc(C(CC(=O)O)NC(=O)Cc2ccccc2)cc1` (configuration not stated): the inhibition was -6.94%.
As for `CCSc1sc(CC)cc1C=O`, the inhibition is 5.02%.
The same measure for `CSc1nc2c(c(=O)[nH]1)C(c1cccc(Cl)c1Cl)CC(=O)N2` (configuration not stated): -5.68%.
The same measure for `O=C(CSc1nnc(-c2cccs2)n1Cc1ccccc1)N1CCc2ccccc2C1`: 83.6% (active).
With `O=C1c2cccnc2C(Nc2ccc(S(=O)(=O)N3CCCCCC3)cc2)N1Cc1ccccc1` (configuration not stated), the inhibition is 54.9% (active).
With `COC(=O)c1ccc(N(CC(=O)NC2CCCC2)C(=O)CNC(=O)c2ccco2)cc1`, the inhibition is -5.36%.
Regarding `CC(=O)O[C@]1(C(C)=O)CC[C@H]2[C@@H]3C=C(C)C4=CC(=O)CC[C@]4(C)[C@H]3CC[C@@]21C`, the inhibition is 69.8% (active).
Under `CC(C)Oc1ccc(Cc2n[nH]c(=S)n2Cc2ccccc2)cc1Cl` stands 4.91%.
